CtBP-E1A blk = CtBP/E1A binding inhibition | AlphaScreen GST-E1A/His-CtBP binding, 1536-well; hits give low values | activity change, % (no concentration beside the values) | 340,000 compounds, 0.49% hits | AID 651724; in the data active means activity change below about -65%; inconclusive means mostly about -30% to -63%; further: on the % scale 0 is the no-effect control and ±100 the full control effect
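GST-E1A and His-tagged CtBP (125 nM each as 5X stock) were preincubated with pin-transferred compound for 2 h at 37 °C in the dark, then glutathione donor and nickel acceptor beads were added for 1 h before AlphaScreen reading.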
JMJD2A Tudor = blocks the human JMJD2A Tudor domain; AID 504339; 390,000 compounds, 4.4% hits; AlphaScreen JMJD2A-Tudor / H3K4me3 peptide binding; Potency, µM (doses to about 114 µM), inactives show top-dose activity change, negative = inhibition, hits mostly inhibitors; further: potency means the concentration at half of the fitted maximal effect; on the % scale 0 is the no-effect control and ±100 the full control effect; nearly all actives have a fitted effect of over 50% in size
Target sequence (O75164 whole entry, looked up, the tested form may be a part): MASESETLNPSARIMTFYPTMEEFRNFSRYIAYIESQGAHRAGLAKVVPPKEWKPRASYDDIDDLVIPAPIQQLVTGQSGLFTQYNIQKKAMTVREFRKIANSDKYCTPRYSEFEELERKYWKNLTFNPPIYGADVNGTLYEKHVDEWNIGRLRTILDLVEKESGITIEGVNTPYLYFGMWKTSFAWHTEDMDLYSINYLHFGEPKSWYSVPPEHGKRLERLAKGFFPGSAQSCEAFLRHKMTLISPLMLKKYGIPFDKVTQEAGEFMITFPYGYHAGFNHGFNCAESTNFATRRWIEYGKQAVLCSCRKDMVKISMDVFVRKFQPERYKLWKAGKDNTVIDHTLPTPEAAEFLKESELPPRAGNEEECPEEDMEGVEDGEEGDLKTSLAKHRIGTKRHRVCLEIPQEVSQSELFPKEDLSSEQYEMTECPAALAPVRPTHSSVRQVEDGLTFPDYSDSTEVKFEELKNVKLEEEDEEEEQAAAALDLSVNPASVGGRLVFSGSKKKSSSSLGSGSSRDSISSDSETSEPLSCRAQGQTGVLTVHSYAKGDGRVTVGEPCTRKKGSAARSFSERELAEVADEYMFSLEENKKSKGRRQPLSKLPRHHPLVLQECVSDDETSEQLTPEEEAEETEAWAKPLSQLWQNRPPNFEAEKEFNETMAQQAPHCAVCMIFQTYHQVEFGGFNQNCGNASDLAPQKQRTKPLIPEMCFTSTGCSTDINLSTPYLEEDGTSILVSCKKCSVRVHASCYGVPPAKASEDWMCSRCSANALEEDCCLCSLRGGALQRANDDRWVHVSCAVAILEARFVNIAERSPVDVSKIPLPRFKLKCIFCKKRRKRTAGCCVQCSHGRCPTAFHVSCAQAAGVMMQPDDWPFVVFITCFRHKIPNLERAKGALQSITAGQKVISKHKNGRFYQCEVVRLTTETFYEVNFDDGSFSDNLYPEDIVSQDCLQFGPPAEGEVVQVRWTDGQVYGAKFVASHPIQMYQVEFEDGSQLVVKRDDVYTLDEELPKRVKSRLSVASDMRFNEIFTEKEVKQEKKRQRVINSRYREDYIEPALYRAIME
G9a inh = inhibitors of human histone lysine methyltransferase G9a. G9a H3K9 monomethylation, AlphaScreen, 2 h. Potency, µM (titrated, usually from 102 µM), for the others: at the top dose activity, negative = inhibition, usual class: inhibitors. 350,000 compounds, 8.8% hits. AID 504332; further: potency means the concentration at half of the fitted maximal effect; on the % scale 0 is the no-effect control and ±100 the full control effect; nearly all actives have a fitted effect of over 75% in size
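Enzyme 20 nM + cpd, 15 min RT; add b-H3K9 pep 500 nM / SAM 20 uM; 2 h RT; anti-H3K9me1 Ab 0.5 ug/mL + SA donor / anti-rabbit acceptor beads 20 ug/mL each, 10 min; AlphaScreen read.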
BAZ2B inh = inhibitors of human BAZ2B bromodomain | 360,000 compounds, 4.4% hits | AlphaScreen BAZ2B-H3K14Ac peptide displacement | AID 504333 | Potency, µM (doses to about 114 µM), for the others: top-dose activity change, negative = inhibition, actives largely listed as inhibitors; further: potency means the concentration at half of the fitted maximal effect; on the % scale 0 is the no-effect control and ±100 the full control effect; nearly all actives have a fitted effect of over 60% in size
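In this displacement format the biotinylated H3(5-23) peptide acetylated at Lys14 serves as ligand at 50 nM, with BAZ2B at 50 nM in PBS pH 7.4 containing 0.01% Tween-20. Donor and acceptor beads are 10 ug/mL final.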
Six1-Eya2 inh = Six1/Eya2 interaction inhibition; AID 651725; Q15475+O00167; 360,000 compounds, 0.56% hits; activity change, % (no concentration beside the values); AlphaScreen GST-Six1/His-Eya2 binding, biochemical; hits give low values; in the data active means activity change below about -65%; inconclusive means mostly about -30% to -63%; further: on the % scale 0 is the no-effect control and ±100 the full control effect
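GST-Six1 + His-Eya2 (5X stock: 250/500 nM); Tris pH 8.0, 300 mM NaCl, 0.05% BSA, 0.02% Tween 20; GSH donor/Ni acceptor beads; 1 h 37 °C dark; AlphaScreen readout.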
HP1b chromo inh = blocks HP1-beta chromodomain binding to methylated histone tails. P83916. AlphaScreen HP1-beta / biotin-H3K9me3 peptide binding. Potency, µM (doses to about 114 µM), inactives show top-dose activity change, negative = inhibition, hits mostly inhibitors. 390,000 compounds, 0.56% hits. AID 540317; further: potency means the concentration at half of the fitted maximal effect; nearly all actives have a fitted effect of over 70% in size
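HP1-beta protein (50 nM final) preincubated 30 min at room temperature with biotinylated H3(1-18)K9me3 peptide (50 nM) in PBS pH 7.4, 0.01% Tween-20, then compound added for 30 min. AlphaScreen streptavidin donor/nickel chelate acceptor beads (10 ug/mL final), 30 min dark, luminescence read.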
* = called active by the depositor; ? = inconclusive; nt = not tested or not shown; [ ] = another dose, or the depositor's remark. Most compounds without a hit are left out; they make up all but 10% or so of the library. Unless noted, the call rests on the fitted dose curve; in most records, active means well fitted inhibition curve with a large enough effect; inconclusive means small, poorly fitted or top-dose-only effect; inactive means no such curve, though single readings can be large or run the other way.

SMILES | CtBP-E1A blk | JMJD2A Tudor | G9a inh | BAZ2B inh | Six1-Eya2 inh | HP1b chromo inh
CN1C(=O)S/C(=C/c2cccnc2)C1=O | 38.5 | -2.2% | 21.8%[59 µM] | 9.2% | 0.0 | 53.6%
NC(=O)C1CCN(C(=O)c2ccc3nc(-c4ccccc4)c(-c4ccccc4)nc3c2)CC1 | 0.6 | -22.7% | -13.3% | -18.9% | 4.8 | 13.7%
CCN(CC)S(=O)(=O)c1cc(NC(=O)c2ccccc2OCc2c(C)noc2C)ccc1C | 4.4 | 89.1µM* | nt | nt | -3.8 | 26.5%
N#Cc1ccc(Oc2c(Cl)cncc2Cl)cc1 | 6.3 | 16.4% | -2.4% | -1.9% | 6.9 | 39.5%
COc1cccc(CNC(C)C(=O)Nc2ccc3c(c2)OCCO3)c1 (stereo not given) | 3.5 | 3.16µM* | 44.7µM* | ? | 9.2 | ?
CCOc1ccc2c(c1)nc(SCC(=O)c1cccs1)n2C | 0.7 | 39.8µM* | 25.1µM* | -7.6% | 2.9 | 10.4%
CCn1nc(NC(=O)Cc2ccc(OC)cc2)c2cc3cccc(C)c3nc21 | 11.5 | -2.4% | 6.1% | 3.4% | 20.2 | 3.8%
O=[N+]([O-])c1ccc(NC(=S)NCCc2ccccc2)cc1 | -9.2 | ? | 44.7µM* | ? | -10.4 | ?
CCN(CC)Cc1cc2[nH]c3c4ccc(Cl)cc4ncc3c2cc1OC | nt | -23.2% | 44.7µM* | -18.1% | 4.6 | 31.1%
COc1ccc(C(CNC(=O)c2cccc(S(=O)(=O)N3CCCCC3)c2)N2CCCC2)cc1 (stereo not given) | -14.0 | -12.2% | 3.1%[12.7 µM] | 6.2% | -3.0 | 27.0%
O=C(c1ccc([N+](=O)[O-])cc1)N1CCN(c2cccc3[nH]ccc23)CC1 | nt | -24.3% | 50.1µM* | -24.6% | -5.9 | 15.2%
CC(C)(C)NC(=O)C1C(c2ccc(C(F)(F)F)cc2)=Nc2ccccc2N1C(=O)c1cccc(C(F)(F)F)c1 (stereo not given) | -4.7 | nt | nt | nt | 2.9 | nt
c1cncc(-c2ccc3ncnc(NCc4ccc5c(c4)OCO5)c3c2)c1 | nt | -33.1% | 0.0%[12.7 µM] | -29.7% | nt | 25.9%
COc1ccc(NC(=O)C(c2ccc(OC)cc2)N(C)C(=O)CC2NC(=O)NC2=O)cc1 (stereo not given) | 6.4 | -17.2% | 7.6% | 1.5% | 34.8 | 27.2%
c1coc(-c2nnc(NC3=NCCC3)o2)c1 | -2.9 | -13.9% | 6.3%[12.7 µM] | -0.6% | -5.4 | 28.3%
Cc1ccc(-n2nc3c(=O)n(CC(=O)NCCc4ccc(Cl)cc4)nc(C)c3c2C)cc1 | nt | -33.9% | ? | 79.4µM* | 2.3 | 12.3%[57 µM]
CSC1=C(C#N)C(c2ccccc2Cl)C(C(=O)c2cccs2)C(O)(C(F)(F)F)N1 (stereo not given) | -3.8 | -26.5% | ? | -4.8% | 4.9 | 17.5%
COc1ccc(NC(C)=O)cc1S(=O)(=O)Nc1ccc(OCc2ccccc2)cc1 | -3.2 | ? | 44.7µM* | ? | -4.5 | -5.8%
O=C(CCn1c(=O)sc2ccccc21)NC1CCCCC1 | 4.3 | 3.4% | nt | -8.7% | 13.9 | 26.6%
COc1ccc(OC)c(NC(=O)CSc2ncnc3sc(C)cc23)c1 | -73.3* | ? | nt | nt | ? | 6.2%[57 µM]
CC1OC(CC(=O)O)CC2=C1C(=O)c1c(O)cccc1C2=O (stereo not given) | 1.2 | 56.2µM* | nt | nt | -88.7* | ?
Cc1nn(C)c(Cl)c1S(=O)(=O)N(Cc1ccco1)c1ncnc2nc[nH]c12 | nt | -27.7% | nt | nt | nt | -2.8%
S=C1NCCc2ccccc2C1c1ccccc1Cl (stereo not given) | -7.8 | ? | 5.3%[59 µM] | 44.7µM* | -10.8 | -14.1%
O=C(Nc1ccc(N2CCOCC2)cc1)c1ccncc1 | 8.2 | -13.5% | -5.3%[59 µM] | -3.6% | 8.1 | 6.5%

Screening results (PubChem BioAssay)
